Experimental data from the supplement of paper PMC11624193, “Coupling cellular drug-target engagement to downstream pharmacology with CeTEAM” (Nature Communications, 2024).
Counter-ions that a name gives are not always drawn. Values without a mark were called inactive.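 How the source made its calls: active = log2 fold change beyond 2 SD from the library mean after excluding viability outliers; inactive = within 2 SD.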

target: PARP1 L713F-nLuc biosensor (HCT116) (UniProt P09874); assay: PARP1 L713F-nLuc/akaLuc ratio relative to DMSO control (biosensor stabilization) (fold change); higher = more PARP1 biosensor stabilization (target engagement / stabilizer), active = hit call of the paper; conditions: stock concentration (mM; final µM = stock mM x 1): 10; 24 h
Sequence (P09874 whole entry L713F, looked up): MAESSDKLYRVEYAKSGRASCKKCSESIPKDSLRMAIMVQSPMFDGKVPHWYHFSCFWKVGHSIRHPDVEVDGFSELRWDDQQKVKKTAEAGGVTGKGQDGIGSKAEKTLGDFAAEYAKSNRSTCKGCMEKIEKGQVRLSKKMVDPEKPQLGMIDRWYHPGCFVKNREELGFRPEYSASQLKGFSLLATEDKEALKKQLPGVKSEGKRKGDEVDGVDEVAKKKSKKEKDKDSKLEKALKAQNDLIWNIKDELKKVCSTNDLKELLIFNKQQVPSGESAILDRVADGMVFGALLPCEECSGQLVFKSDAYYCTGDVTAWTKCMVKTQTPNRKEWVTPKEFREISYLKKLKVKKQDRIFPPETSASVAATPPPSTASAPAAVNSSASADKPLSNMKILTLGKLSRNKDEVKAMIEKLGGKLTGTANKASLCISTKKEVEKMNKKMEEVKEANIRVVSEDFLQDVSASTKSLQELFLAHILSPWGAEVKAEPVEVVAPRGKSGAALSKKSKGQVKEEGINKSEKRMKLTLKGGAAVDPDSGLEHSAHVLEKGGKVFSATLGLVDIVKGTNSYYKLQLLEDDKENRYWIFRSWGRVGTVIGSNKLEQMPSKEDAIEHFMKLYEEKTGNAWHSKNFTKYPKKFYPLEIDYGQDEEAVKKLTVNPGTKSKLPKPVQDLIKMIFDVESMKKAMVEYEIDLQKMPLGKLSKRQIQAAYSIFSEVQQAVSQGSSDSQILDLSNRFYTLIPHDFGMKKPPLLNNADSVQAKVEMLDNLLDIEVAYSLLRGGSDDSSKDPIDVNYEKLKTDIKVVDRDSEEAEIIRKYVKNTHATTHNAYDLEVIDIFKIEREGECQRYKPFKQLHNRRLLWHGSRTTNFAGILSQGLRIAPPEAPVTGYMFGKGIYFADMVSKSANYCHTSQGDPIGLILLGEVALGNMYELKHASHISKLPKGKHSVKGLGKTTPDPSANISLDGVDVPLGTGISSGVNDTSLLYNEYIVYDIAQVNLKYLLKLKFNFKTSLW

NC(=O)c1cccc2cn(-c3ccc([C@@H]4CCCNC4)cc3)nc12 [Niraparib (R-enantiomer)] was tested, and the “PARP1 L713F-nLuc/akaLuc ratio” value was 8.24 (active).

Going from NNc1nncc2ccccc12 [Hydralazine (hydrochloride)] to O=C1CCc2ccccc2O1 [Dihydrocoumarin], the “PARP1 L713F-nLuc/akaLuc ratio” value rises from 0.617 to 0.769.

Compared with Cc1cc2c(F)c(Oc3ncnn4cc(OC[C@@H](C)O)c(C)c34)ccc2[nH]1, O=C(O)C(Cc1c[nH]c2ccccc12)N1C(=O)c2ccccc2C1=O (stereo not drawn) is higher in “PARP1 L713F-nLuc/akaLuc ratio” value: 0.898 for the first, 1.39 for the second.

Going from N#Cc1c(N2CCCC2)nc(N)c2c(N)nc(N3CCCC3)cc12 to CO[C@H]1C[C@@H]2CC[C@@H](C)[C@@](O)(O2)C(=O)C(=O)N2CCCC[C@H]2C(=O)O[C@H]([C@H](C)C[C@@H]2CC[C@@H](OP(C)(C)=O)[C@H](OC)C2)CC(=O)[C@H](C)/C=C(\C)[C@@H](O)[C@@H](OC)C(=O)[C@H](C)C[C@H](C)/C=C/C=C/C=C/1C [Ridaforolimus (Deforolimus, MK-8669)], the “PARP1 L713F-nLuc/akaLuc ratio” value rises from 1.1 to 1.7.

With CC(C)(C)NC(=O)[C@H]1CC[C@H]2[C@@H]3CC[C@H]4NC(=O)C=C[C@]4(C)[C@H]3CC[C@]12C [Finasteride] the “PARP1 L713F-nLuc/akaLuc ratio” value was 1.22.
